PubChem BioAssay

Target: Tumor necrosis factor receptor superfamily member 10B (Homo sapiens) (UniProt O14763)
Assay: viability loss of caspase-8 NB7 cells with TRAIL – with/without TRAIL, luminescence panel, confirmation (AID 651596)
Conditions: NB7 neuroblastoma + caspase-8, TRAIL sensitization, NB7 Caspase-8, with TRAIL, mean of runs, at 10 µM, stronger effect = higher value

Sequence of Tumor necrosis factor receptor superfamily member 10B (Homo sapiens) (O14763 whole entry, looked up): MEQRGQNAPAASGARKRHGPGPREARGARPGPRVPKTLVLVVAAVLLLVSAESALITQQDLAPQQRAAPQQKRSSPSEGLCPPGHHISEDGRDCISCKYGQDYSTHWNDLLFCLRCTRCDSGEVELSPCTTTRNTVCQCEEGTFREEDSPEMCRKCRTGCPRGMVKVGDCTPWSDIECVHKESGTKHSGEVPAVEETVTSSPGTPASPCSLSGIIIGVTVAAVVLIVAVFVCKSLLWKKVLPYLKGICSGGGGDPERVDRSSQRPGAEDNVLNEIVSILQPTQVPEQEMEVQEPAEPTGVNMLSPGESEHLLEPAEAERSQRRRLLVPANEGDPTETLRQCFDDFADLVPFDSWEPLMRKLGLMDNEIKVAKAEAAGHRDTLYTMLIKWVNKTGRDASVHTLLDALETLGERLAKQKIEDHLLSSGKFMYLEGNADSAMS

| Structure (SMILES) | activity |
| --- | --- |
| CCOc1ccc(N2C(N)=NC(N)=NC2(C)C)cc1 | 67.3% |
| O=C(/C=C/c1ccco1)Nc1scc(-c2ccccc2)c1C(=O)O | 51.9% |
| Cc1ccccc1CS(=O)(=O)c1ncc(Cl)c(C(=O)Nc2ccc(F)cc2)n1 | 22.5% |
| O=C1Nc2ccccc2N(C(=O)c2ccc3ccccc3c2)C1c1nc2ccccc2[nH]1 (stereo unspecified) | 48.1% |
| COC(=O)c1ccc(CCc2cc(O)c(Br)cc2O)cc1 | 15% |
| Cc1cc(C)cc(C(=O)O/N=C(\N)c2ccc(Br)cc2)c1 | 89.5% |
| CN(C)CCNC(=O)c1cccc(-c2cnc3c(NC=O)cc(-c4cccc(C(F)(F)F)c4)cn23)c1 | 46.6% |
| FC(F)(F)c1cccc(Sc2nc(-c3ccccc3)nnc2C(F)(F)F)c1 | 42.5% |
| COc1ccc(CC(N)c2csc(NC(=O)Nc3ccc(C(C)C)cc3)n2)cc1 (stereo unspecified) | 82.5% |
| CC(C)(C)c1csc(NC(=O)Nc2ccccc2)n1 | 41.3% |
| O=C(NC1CC1)C1CCN(S(=O)(=O)c2ccc(Cl)c([N+](=O)[O-])c2)CC1 | 65.2% |
| COc1ccc(-c2ccc(SC)nn2)cc1 | 88.9% |
| CC(/C=N/NC(=O)c1cccs1)=C\c1ccccc1 | 61.9% |
| CCOc1ccc(C(=O)Nc2ccc3c(c2)OCCO3)cc1 | 70.5% |
| CCCCCCCCCCCCCCCC[N+](C)(C)CCl | 96% |
| C=C1C(=O)c2sccc2C(c2ccc(OC)c(OC)c2)C1COC(C)=O (stereo unspecified) | 98.2% |
| CN1CCN(c2ccc3sc(-n4ccc5ccccc54)nc3c2)CC1 | 76.2% |
| COc1ccccc1C(=O)NNC(=O)c1cccc(O)c1 | 44.2% |
| COc1ccc(C(=O)O/N=C(\N)c2ccccn2)c(OC)c1 | 75.5% |
| Cc1nc(SCCC(=O)O)c2cc(-c3ccccc3)sc2n1 | 59% |
| O=C(CN1C(=O)c2ccccc2S1(=O)=O)c1ccc(Cl)cc1Cl | 64.3% |
| COc1cccc2oc3cc(C#CC4(O)CCCCC4)ccc3c(=O)c12 | 71.2% |
| COc1ccc(C(=O)Nc2ccc3ccccc3c2)cc1 | 76.8% |
| CN(C(=O)c1ccc(NC(=O)Cc2cccc(NC(=O)C3CCCN(S(=O)(=O)c4cccc([N+](=O)[O-])c4)C3)c2)cc1)C1CC1 (stereo unspecified) | 56.3% |
| CC(C)(C)c1ccc(-c2nnc(N)s2)cc1 | 64.7% |
| O=C(CCl)N(Cc1cccc([N+](=O)[O-])c1)c1cccc(Cl)c1 | 99.1% |
| CC1(C)N=C(N)N=C(N)N1c1cccc(CC(=O)Nc2ccccc2)c1 | 77.8% |

System: not listed separately
Assay: as above
Conditions: NB7 neuroblastoma + caspase-8, without TRAIL, NB7 Caspase-8, without TRAIL, mean of runs, at 10 µM

| Structure (SMILES) | activity |
| --- | --- |
| CCOc1ccc(N2C(N)=NC(N)=NC2(C)C)cc1 | 82.9% |
| O=C(/C=C/c1ccco1)Nc1scc(-c2ccccc2)c1C(=O)O | 39.8% |
| Cc1ccccc1CS(=O)(=O)c1ncc(Cl)c(C(=O)Nc2ccc(F)cc2)n1 | 24.9% |
| O=C1Nc2ccccc2N(C(=O)c2ccc3ccccc3c2)C1c1nc2ccccc2[nH]1 (stereo unspecified) | 43.4% |
| COC(=O)c1ccc(CCc2cc(O)c(Br)cc2O)cc1 | 19.7% |
| Cc1cc(C)cc(C(=O)O/N=C(\N)c2ccc(Br)cc2)c1 | 89.5% |
| CN(C)CCNC(=O)c1cccc(-c2cnc3c(NC=O)cc(-c4cccc(C(F)(F)F)c4)cn23)c1 | 90.8% |
| FC(F)(F)c1cccc(Sc2nc(-c3ccccc3)nnc2C(F)(F)F)c1 | 60.4% |
| COc1ccc(CC(N)c2csc(NC(=O)Nc3ccc(C(C)C)cc3)n2)cc1 (stereo unspecified) | 97.2% |
| CC(C)(C)c1csc(NC(=O)Nc2ccccc2)n1 | 50% |
| O=C(NC1CC1)C1CCN(S(=O)(=O)c2ccc(Cl)c([N+](=O)[O-])c2)CC1 | 88.2% |
| COc1ccc(-c2ccc(SC)nn2)cc1 | 90.2% |
| CCOc1ccc(C(=O)Nc2ccc3c(c2)OCCO3)cc1 | 61.4% |
| CCCCCCCCCCCCCCCC[N+](C)(C)CCl | 94.3% |
| C=C1C(=O)c2sccc2C(c2ccc(OC)c(OC)c2)C1COC(C)=O (stereo unspecified) | 99.2% |
| CN1CCN(c2ccc3sc(-n4ccc5ccccc54)nc3c2)CC1 | 64.5% |
| COc1ccccc1C(=O)NNC(=O)c1cccc(O)c1 | 48.4% |
| COc1ccc(C(=O)O/N=C(\N)c2ccccn2)c(OC)c1 | 83.2% |
| COc1cccc2oc3cc(C#CC4(O)CCCCC4)ccc3c(=O)c12 | 68.8% |
| COc1ccc(C(=O)Nc2ccc3ccccc3c2)cc1 | 74.5% |
| CN(C(=O)c1ccc(NC(=O)Cc2cccc(NC(=O)C3CCCN(S(=O)(=O)c4cccc([N+](=O)[O-])c4)C3)c2)cc1)C1CC1 (stereo unspecified) | 36.1% |
| CC(C)(C)c1ccc(-c2nnc(N)s2)cc1 | 66.7% |
| O=C(CCl)N(Cc1cccc([N+](=O)[O-])c1)c1cccc(Cl)c1 | 99.6% |
| CC1(C)N=C(N)N=C(N)N1c1cccc(CC(=O)Nc2ccccc2)c1 | 85.3% |
